Reference: the antibiotic and cytotoxicity screens of Wong et al. (2023)
The campaign covered roughly 39,000 compounds. About 3,300 (8.5%) were called active. Many of the other results were omitted from the sample, so actives are more common in it than they were.

These compounds were tested on HepG2 (assay: cytotoxicity call (relative viability < 0.9)). Conditions: 10 µM.
`CO[C@@H]1CN(C)C(=O)c2cc(NC(=O)CC(F)(F)F)ccc2OC[C@@H](C)N(S(=O)(=O)c2cn(C)cn2)C[C@@H]1C` was tested, and the cytotoxicity call was “inactive”. For `C[C@@H]1CN([C@@H](C)CO)C(=O)Cc2cc(NC(=O)Nc3ccc(C(F)(F)F)cc3)ccc2O[C@H]1CN(C)CC1CCCCC1`, the cytotoxicity call was “active”. For `C[C@@H]1CN([C@@H](C)CO)C(=O)Cc2cc(NC(=O)Cn3cnnn3)ccc2O[C@@H]1CN(C)C(=O)Nc1ccc(F)cc1`, the cytotoxicity call was “inactive”. For `O=C1c2ccc3c4c(ccc(c24)C(=O)N1CCCCO)C(=O)N(CCCCO)C3=O`, the cytotoxicity call was “active”. With `Cn1c(=O)c2c(ncn2CC(=O)N2CCN(c3ccccc3)CC2)n(C)c1=O` the cytotoxicity call was “inactive”. For `COc1cccc(-c2cn(CC[C@@H]3CC[C@@H](NS(=O)(=O)c4ccccc4Cl)[C@H](CO)O3)nn2)c1`, the cytotoxicity call was “inactive”. In the case of `C[C@@H]1CCCCO[C@H](CN(C)C(=O)c2ccccc2)[C@H](C)CN([C@@H](C)CO)C(=O)c2cc(NC(=O)Nc3ccc(C(F)(F)F)cc3)ccc2O1`, the cytotoxicity call is reported as “active”. In the case of `O=C1c2c(O)cccc2Cc2cccc(O)c21`, the cytotoxicity call is reported as “inactive”. `C[C@H]1CN([C@@H](C)CO)C(=O)c2cc(C#Cc3ccccc3F)cnc2O[C@@H]1CN(C)S(=O)(=O)c1ccccc1` was tested, and the cytotoxicity call was “inactive”. For `Cc1cc(SCc2ccc(F)cc2)c(C)cc1Cl`, the cytotoxicity call was “inactive”. With `CSc1cccc(NC(=O)/C=C/c2ccc(C(C)C)cc2)c1` the cytotoxicity call was “inactive”. In the case of `CSCC[C@H](NC(=O)[C@H](Cc1c[nH]c2ccccc12)NC(=O)CNC(=O)[C@@H](NC(=O)[C@H](Cc1ccc(OS(=O)(=O)O)cc1)NC(=O)[C@H](CC(=O)O)NC(=O)[C@H](CCC(N)=O)NC(=O)[C@@H]1CCC(=O)N1)[C@@H](C)O)C(=O)N[C@@H](CC(=O)O)C(=O)N[C@@H](Cc1ccccc1)C(N)=O`, the cytotoxicity call is reported as “inactive”. With `COc1ccc(S(=O)(=O)Nc2cccc3c2O[C@@H](CN(C)S(=O)(=O)c2ccccc2)[C@H](C)CN([C@H](C)CO)C3=O)cc1` the cytotoxicity call was “inactive”. For `Cc1noc(C)c1NC(=O)Nc1ccc2c(c1)C(=O)N([C@H](C)CO)C[C@@H](C)[C@@H](CN(C)Cc1ccc(Cl)c(Cl)c1)OCCCC[C@H](C)O2`, the cytotoxicity call was “active”. In the case of `C[C@H]1CCCCO[C@@H](CN(C)C(=O)NC2CCCCC2)[C@@H](C)CN([C@@H](C)CO)C(=O)c2cc(NC(=O)CCC(F)(F)F)ccc2O1`, the cytotoxicity call is reported as “inactive”. `C[C@H]1CCCCO[C@H](CN(C)Cc2ccccc2)[C@@H](C)CN([C@@H](C)CO)C(=O)c2cc(NC(=O)Nc3cccc4ccccc34)ccc2O1` was tested, and the cytotoxicity call was “active”. For `C[C@@H]1CN([C@@H](C)CO)C(=O)Cc2cc(NC(=O)Cc3cn(C)c4ccccc34)ccc2O[C@H]1CN(C)Cc1ccc(-c2ccccc2)cc1`, the cytotoxicity call was “inactive”. In the case of `C[C@H]1CCCCO[C@H](CN(C)S(=O)(=O)c2ccc(Cl)cc2)[C@@H](C)CN([C@@H](C)CO)C(=O)c2cc(NC(=O)c3ccncc3)ccc2O1`, the cytotoxicity call is reported as “inactive”. For `Nc1cc(F)ccc1CO`, the cytotoxicity call was “inactive”. `C[C@H]1CCCCO[C@H](CN(C)C(=O)Nc2cccc3ccccc23)[C@@H](C)CN([C@@H](C)CO)C(=O)c2cc(NC(=O)NC3CCCCC3)ccc2O1` was tested, and the cytotoxicity call was “inactive”. For `C[C@H]1CCCCO[C@H](CN(C)Cc2ccc(C(=O)Nc3ccccc3N)cc2)[C@@H](C)CN([C@@H](C)CO)C(=O)c2cc(N(C)C)ccc2O1`, the cytotoxicity call was “inactive”. `C[C@H]1CN([C@@H](C)CO)C(=O)Cc2cc(NC(=O)Nc3ccc(C(F)(F)F)cc3)ccc2O[C@H]1CN(C)Cc1ccncc1` was tested, and the cytotoxicity call was “active”. `C[C@@H]1CN([C@H](C)CO)C(=O)c2cccc(NS(=O)(=O)c3cn(C)cn3)c2O[C@@H]1CN(C)S(C)(=O)=O` was tested, and the cytotoxicity call was “inactive”. `COc1ccc2c3c(n(c2c1)C)[C@H](CO)N(C[C@]13CN(C1)C(=O)Nc1cccc(c1)F)C(=O)CN1CCOCC1` was tested, and the cytotoxicity call was “inactive”. With `Cc1ccc(S(=O)(=O)N(C)C[C@@H]2Oc3ncc(C#CCC(C)C)cc3C(=O)N([C@H](C)CO)C[C@H]2C)cc1` the cytotoxicity call was “inactive”. For `C=CCC[C@@H](Cc1ccc(F)cc1)C(=O)OC[C@@H](Cc1c[nH]c2ccccc12)NC(=O)[C@H](CC=C)CC(=O)N(CCO)Cc1ccccc1`, the cytotoxicity call was “active”. `Cc1ccc(S(=O)(=O)Nc2ccc3c(c2)C(=O)N([C@H](C)CO)C[C@H](C)[C@@H](CN(C)C(=O)NC2CCCCC2)OCCCC[C@H](C)O3)cc1` was tested, and the cytotoxicity call was “inactive”. With `CC(C)Oc1oc(C(=O)NC2CCCCC2)c(-c2ccc(Cl)cc2)c1S(=O)(=O)c1ccc(Cl)cc1` the cytotoxicity call was “inactive”. In the case of `CCc1nn(C)c2c(=O)c(=O)c2n(C)[nH]1`, the cytotoxicity call is reported as “inactive”. For `NS(=O)(=O)c1ccc(C(=O)O)cc1` [listing 1 of 2 here], the cytotoxicity call was “inactive”. With `Cn1c([N+](=O)[O-])cnc1COC(N)=O` the cytotoxicity call was “inactive”. In the case of `C[C@H](CO)N1C[C@H](C)[C@H](CN(C)C(=O)NC2CCCCC2)Oc2ccc(NC(=O)Cn3cnnn3)cc2CC1=O`, the cytotoxicity call is reported as “inactive”. With `COCCc1ccc(OCC(O)CNC(C)C)cc1.O=C(O)C(O)C(O)C(=O)O` (stereo not drawn) the cytotoxicity call was “inactive”. With `COc1ccc(S(=O)(=O)Nc2ccc3c(c2)CC(=O)N([C@H](C)CO)C[C@H](C)[C@H](CN(C)C)O3)cc1` the cytotoxicity call was “inactive”. In the case of `Cc1cccc(C)c1OCC(C)N.Cl` (stereo not drawn), the cytotoxicity call is reported as “active”. `CC(=O)N(C)C[C@H]1Oc2ncc(C#C[C@@H](C)O)cc2C(=O)N([C@@H](C)CO)C[C@H]1C` was tested, and the cytotoxicity call was “inactive”. In the case of `C[C@H]1CCCCO[C@H](CN(C)S(=O)(=O)c2ccccc2)[C@@H](C)CN([C@@H](C)CO)C(=O)c2cc(NC(=O)C3CCCCC3)ccc2O1`, the cytotoxicity call is reported as “inactive”. For `C[C@H]1CN([C@@H](C)CO)C(=O)Cc2cc(NC(=O)NC3CCCCC3)ccc2O[C@@H]1CN(C)Cc1ccc(Cl)c(Cl)c1`, the cytotoxicity call was “inactive”. With `NS(=O)(=O)c1ccc(C(=O)O)cc1` [listing 2 of 2 here] the cytotoxicity call was “inactive”. For `C[C@H](CO)N1C[C@H](C)[C@H](CN(C)C(=O)NC2CCCCC2)OCc2ccccc2-c2c(n(C)c3ccccc23)C1=O`, the cytotoxicity call was “active”. For `Cc1ccc(S(=O)(=O)Nc2ccc3c(c2)C(=O)N([C@@H](C)CO)C[C@@H](C)[C@H](CN(C)C(=O)Nc2cccc4ccccc24)OCCCC[C@H](C)O3)cc1`, the cytotoxicity call was “inactive”. `CS(=O)(=O)N1CCc2c(-c3cnc(N)nc3)nc(N3CCOCC3)nc21` was tested, and the cytotoxicity call was “active”. In the case of `C[C@@H]1CN([C@H](C)CO)C(=O)Cc2cc(NC(=O)CCCCCC(=O)Nc3ccccc3N)ccc2O[C@@H]1CN(C)Cc1ccc(Oc2ccccc2)cc1`, the cytotoxicity call is reported as “active”. In the case of `Cc1ccc(S(=O)(=O)Nc2ccc3c(c2)C(=O)N([C@H](C)CO)C[C@@H](C)[C@H](CN(C)Cc2ccc4c(c2)OCO4)OCCCC[C@@H](C)O3)cc1`, the cytotoxicity call is reported as “inactive”. With `COc1ccc(NC(=O)N(C)C[C@@H]2Oc3ccc(NC(=O)CCCCCC(=O)Nc4ccccc4N)cc3CC(=O)N([C@@H](C)CO)C[C@@H]2C)cc1` the cytotoxicity call was “inactive”. For `COc1ccc2c3c([nH]c2c1)[C@@H](CO)N(CC1CCCCC1)C[C@]13CCN(CC1)C(=O)Nc1cccc(c1)F`, the cytotoxicity call was “inactive”. With `Cc1ccc(S(=O)(=O)Nc2ccc3c(c2)CC(=O)N([C@H](C)CO)C[C@@H](C)[C@@H](CN(C)Cc2ccncc2)O3)cc1` the cytotoxicity call was “active”. `CN1C(=O)c2cc(NC(=O)C3CCOCC3)ccc2OC[C@@H]2O[C@H](CC(=O)NCCc3ccncc3)CC[C@@H]21` was tested, and the cytotoxicity call was “inactive”.
